biological target: PRB2; assay: pooled miR-30 sensor sort-seq; sequence = guide strand; conditions: shRNA
Also: reference of the scale not given here.

Sequence	sensor-assay potency score (higher = more potent)
TTGGGACTTGTTGTCTCCTTGT	-0.258
GAGGAGATCGAGAACTTCGGGA	-0.989
TTTGGGACTTGTTGTCTCCTTG	-0.1
TGGCTTTCCTGCTATTAGGGAG	-0.778
TTGAGGCTGGTTGCCTCCTTGT	-1.75

biological target: PRDM11; assay: as above; conditions: shRNA

Sequence	sensor-assay potency score (higher = more potent)
TTCTTCTTCTTAGCTTGGGGGT	-0.763
TTTCTTCTTCTTAGCTTGGGGG	-0.807
TAATTCTGCCTGGAGCTCCCGA	-0.672
TCCGACAATAATCTCATCCAAA	-1.56
TTTTCTTCTTCTTAGCTTGGGG	-0.102
TGTTGTTGCACACTGACTGTAG	0.562
TTCTGGGTTATCCAGAACCTGC	-1.79
TAAGCATGTCTAATTCTGCCTG	-0.386
TTGTTGTTGCACACTGACTGTA	-0.0431
TATATTCTGCACACCATGGGTC	0.141
TTGCACACTGACTGTAGGCGTC	-0.555
TCATCCAAACCAACTTACCTGC	-0.593

biological target: PREB; assay: as above; conditions: shRNA

Sequence	sensor-assay potency score (higher = more potent)
TTCTGCAGTGGATCGGAGCTAA	0.0919
TTGAACTCCAGAACCTTCTCCA	0.863
AAAGTCTGTCTGCACCGCCTGC	-1.08
TAAGGGTAGACTACCTAGGAAC	-1.26
TTGATGTGCCTGGAAGCGCAGG	-0.963
TTGTGGGGAATTTGCACTGTGA	-0.563
TTCGTGGGCTTTGAACTCCAGA	-1.33
TAAAGTCTGTCTGCACCGCCTG	-0.668
TTGCACTGTGAAGAGTCGCAGG	-0.529
TTCACTGACATCGAGGCAGGAG	0.301
TTCTTTATGCCTGTCTTGGCGG	-0.991
ATCGGAGCTAAAGTCTGTCTGC	-0.682

biological target: PRKAR1B; assay: as above; conditions: shRNA

Sequence	sensor-assay potency score (higher = more potent)
TTGATCAACGACATAGAAGTTG	-0.313
AACTCCTCGTACATCTTGCGTT	-1.1
TAACGCTGAATGTTCCTCTTGA	0.692
TTCCTTCTCCAGCTTCTCGAAG	-1.27
TTTCTCTCCATCTTCAAACTGG	-0.327
TTGCTGTATAACAGTCTCCCCA	-0.886
TCTAGGATGGAGACCTTGCTGA	-0.482
TGCTGTATAACAGTCTCCCCAG	-0.318
TATAACAGTCTCCCCAGCGATG	-1.57
TTCCTCTTGAGGATCTCAGAGC	-0.844
TACACCTCGGCACTCACGCCTC	-1.12

— the OligoGym collection
